# Assay results reported in ChEMBL document CHEMBL1157539, “Thousands of chemical starting points for antimalarial lead identification” (Nature, 2010).
# System: HepG2
# Test: GSK_TCMDC: Percent inhibition of human HepG2 cell line. Test compounds present at 10uM.
# Format: functional
row,SMILES,Inhibition [%]
1,Cn1c(Cc2ccccc2)nnc1Sc1ccc(C#N)c([N+](=O)[O-])c1,0
2,COc1ccc(C(=O)N2CCc3cc4nccc(N5CCN6CCC[C@H]6C5)c4cc32)cc1,1
3,CC(Oc1ccc(NC(=O)c2cccs2)cc1)C(=O)c1ccc(Cl)cc1 (centres undefined),0
4,CCCCc1ccc(-c2ccc3[nH]c(C)c(Br)c(=O)c3c2)cc1,0
5,COc1cc2nc(C)nc(Nc3ccc(Cc4ccccc4)cc3)c2cc1OC.Cl,16
6,Oc1ccc2nc(NCCCc3ccccc3)nc(NCCCc3ccccc3)c2c1,5
7,CCC1(c2ccccc2)N=C(N)N(CCCc2ccccc2)C1=O (centres undefined),17
8,COc1ccc(CN2CCN(C(=O)c3cccs3)CC2)c(O)c1,7
9,CN(C)CCCNCCS(=O)(=O)c1cccc(Nc2ccc(-c3cccc(N(C)C)c3)cn2)c1,19
10,Cc1cccc(C(=O)NC(NC(=S)Nc2ccc([N+](=O)[O-])cc2)C(Cl)(Cl)Cl)c1 (centres undefined),14
11,Cc1noc(-c2ccc(O)cc2O)c1-c1ccc2c(c1)OCCCO2,8
12,CN1CCN(c2nsc3ccc(-c4ccc(NC(=O)Nc5cc(C(F)(F)F)ccc5F)cc4)cc23)CC1.O=C(O)C(F)(F)F,100
13,O=C1NC(=O)C(c2cccc(NC(=O)c3ccncc3)c2)=C1c1ccccc1,5
14,COc1ccc2ncc(Cl)c(CCN3CC[C@@H](CNCc4cc5c(cn4)OCS5)C3)c2n1.Cl,22
15,O=C(c1cc2cccc([N+](=O)[O-])c2[nH]1)N1CCC(CCN2CCC(c3c[nH]c4ccccc34)CC2)CC1,45
16,O=C(NCc1ccccc1)NC(CCCN1CCC(Oc2cccc(Cl)c2)CC1)c1ccc(Cl)c(Cl)c1 (centres undefined),15
17,CC(C)NCc1ccc(-c2ccc(NC(=O)c3cccc(Cl)c3)cc2)cc1.O=C(O)C(F)(F)F,36
18,Cc1cccc2nc(-c3ccc(-c4ccc(NC(=O)C(=O)c5cccn5C)cc4)cc3)[nH]c12,40
19,NC(=O)c1ccc(C(=O)Nc2cccc(-c3ccc(-c4nc5cc(C(F)(F)F)ccc5[nH]4)cc3)c2)cc1,35
20,CC(=O)N1CCC(C(=O)Nc2ccc(-c3cccc(-c4nc5cc(C(F)(F)F)ccc5[nH]4)c3)cc2)CC1,82

row,SMILES,Inhibition [%]
1,Cc1cc(N[C@@H](CC(C)C)C(=O)NCCc2ccccc2)nc(NCc2ccccc2C)n1.O=C(O)C(F)(F)F,17
2,O=C(Nc1cccc(CN2CCCN(Cc3ccc(O)cc3)CC2)c1)c1ccc(Cl)c(Cl)c1.O=C(O)C(F)(F)F,22
3,Cc1ccc(O)c(-c2cc(C(=O)Nc3ccc(S(=O)(=O)N4CCCCCC4)cc3)[nH]n2)c1,25
4,Cc1cccc2nc(-c3ccc(-c4ccc(CN5CCN(CCO)CC5)cc4)cc3)[nH]c12.O=C(O)C(F)(F)F,20
5,CCOc1c(CCNCCCCNCCc2ccc3ccccc3c2OCC)ccc2ccccc12.CS(=O)(=O)O,100
6,CC(C)(C)OC(=O)NCCc1cccc(-c2c[nH]c3ncc(-c4cccc(NS(C)(=O)=O)c4)cc23)c1,16
7,Cl.O=C1CSc2ccc(CNC3CCN(CCc4c(Cl)cnc5ccc(Cl)cc45)CC3)nc2N1,25
8,O=C(Nc1ccc(-c2ccc(-c3nc4ccccc4[nH]3)s2)cc1)c1ccncc1,21
9,O=C(Nc1ccc(Cl)cc1)c1cc(Cl)ccc1NC(=O)C1CCc2ccccc2O1 (centres undefined),1
10,Nc1nccc2ccc(-c3ccsc3)cc12.O=C(O)C(F)(F)F,38
11,CSc1c(CNCCCNc2cc(=O)c3ccccc3[nH]2)[nH]c2ccccc12,0
12,CCCCCN1CCCC(NS(=O)(=O)c2ccc(C(=O)Nc3ccc(C(F)(F)F)cc3)cc2)C1.O=C(O)C(F)(F)F (centres undefined),41
13,COc1ccc(C(=O)CCC(=O)N(Cc2ccc(-c3ccc(CNCCc4ccc(S(C)(=O)=O)cc4)cn3)cc2)C(C)CN(C)C)cc1F.O=C(O)C(F)(F)F (centres undefined),13
14,CCOC(=O)c1ccc(NC(=O)N[C@H]2CCN(CCCCCNC(=O)/C=C/c3ccc(Cl)c(Cl)c3)C2)cc1,21
15,CC(=O)Nc1ccc(Nc2c3ccccc3nc3ccccc23)cc1,41
16,CC(C)C[C@H](NC(=O)c1ccc(OCCN2CCOCC2)cc1)C(=O)NC(/C=N/N1CCCC1=O)C(C)C (some centres undefined),3
17,COc1cccc(NC(=O)Nc2cc(C)nc3ccccc23)c1,2
18,CCOc1ccccc1CON1C(N)=NC(N)=NC1(C)C,66
19,Cc1ccc(F)c(OC2CCN(c3ccc(C(=O)NC4CC4)cn3)CC2)c1,10
